{"source": "PubChem BioAssay (Tox21)", "note": "“And” between values parts separate entries of the source, which are not always exact repeats. Equal values may be shown once. Inconclusive results are not listed. Where a call stands in place of a potency, no number is given. More than one record can exist for a structure, and the calls need not agree. The source made the active and inactive calls. Calls come from the whole dose curve; as a rule, active = well fitted inhibition curve with a large enough effect in the repeat runs; inconclusive = weak or mixed curves; inactive = no such curve, though single readings can be large or run the other way. Potency is the fitted concentration of half-maximal effect."}
{"molecular_target": "Androgen receptor (Homo sapiens) (UniProt P10275)", "sequence (P10275 whole entry, looked up)": "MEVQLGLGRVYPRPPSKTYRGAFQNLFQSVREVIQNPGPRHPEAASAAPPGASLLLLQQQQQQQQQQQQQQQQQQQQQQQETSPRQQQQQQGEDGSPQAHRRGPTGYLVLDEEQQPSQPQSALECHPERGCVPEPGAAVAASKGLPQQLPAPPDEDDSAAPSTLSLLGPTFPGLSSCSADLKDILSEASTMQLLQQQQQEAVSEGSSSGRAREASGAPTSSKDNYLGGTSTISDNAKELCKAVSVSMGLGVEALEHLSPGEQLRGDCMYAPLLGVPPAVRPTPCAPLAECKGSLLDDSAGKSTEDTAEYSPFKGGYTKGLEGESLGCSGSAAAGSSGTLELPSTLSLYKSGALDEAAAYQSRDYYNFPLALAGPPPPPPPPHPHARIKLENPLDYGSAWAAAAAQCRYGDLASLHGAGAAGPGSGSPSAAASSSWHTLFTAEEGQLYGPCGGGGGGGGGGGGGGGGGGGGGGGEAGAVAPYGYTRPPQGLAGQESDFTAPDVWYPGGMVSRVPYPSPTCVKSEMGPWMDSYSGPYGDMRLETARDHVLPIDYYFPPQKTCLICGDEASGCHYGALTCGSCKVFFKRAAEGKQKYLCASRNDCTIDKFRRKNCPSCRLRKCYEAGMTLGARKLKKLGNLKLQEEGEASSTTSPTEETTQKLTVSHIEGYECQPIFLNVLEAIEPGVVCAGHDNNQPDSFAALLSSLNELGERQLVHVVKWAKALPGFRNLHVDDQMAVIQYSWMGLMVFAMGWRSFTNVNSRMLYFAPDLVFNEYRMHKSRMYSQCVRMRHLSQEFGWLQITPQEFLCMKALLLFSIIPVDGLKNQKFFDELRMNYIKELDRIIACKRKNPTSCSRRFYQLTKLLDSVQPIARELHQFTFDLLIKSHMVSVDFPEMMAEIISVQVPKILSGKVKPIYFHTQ", "assay": "qHTS assay to identify small molecule antagonists of the androgen receptor (AR) signaling pathway using the MDA cell line in the presence of 0.5 nM R1881 (AID 1259243); note: nearly all actives have a fitted effect of over 50% in size", "details": "MDA-kb2 MMTV-luciferase, R1881 0.5 nM, 16 h; series mostly up to 92.4 µM", "description": "U.S. Tox21 Program National Center for Advancing Translational Sciences [NCATS] NIH Chemical Genomics Center [NCGC] U.S. Environmental Protection Agency [EPA] National Institutes of Environmental Health Sciences [NIEHS] National Toxicology Program [NTP] U.S. Food and Drug Administration [FDA] Tox21 Assay Overview: Androgen receptor (AR) is an important member of the nuclear receptor family. Its signaling plays a critical role in AR-dependent prostate cancer and other androgen related diseases. Considerable attention has been given in the past decades to develop methods to study and screen for the environmental chemicals that have the potential to interfere with metabolic homeostasis, reproduction, developmental and behavioral functions. Therefore AR binding assay for screening androgen antagonists can be used to identify potential endocrine disruptors. MDA-kb2 cells (from ATCC, deposited by Wilson et al.) were used to screen for AR inhibitors against Tox21 compound libraries. These cells are human breast carcinoma cells that were stably transfected with a luciferase reporter gene under control of the MMTV promoter that contains response elements for both androgen receptor (AR) and glucocorticoid receptor (GR). The current screening for identification of AR inhibitors against Tox21 libraries used lower concentration (0.5 nM) of R1881 as a stimulator.\nTox21 Assay Protocol Summary: MDA-kb2 cells (cells cultured without CO2) were dispensed at 3,000 cells/well in 4 uL of culture medium into white wall/solid-bottom 1536-well plates (Corning Life Sciences, Corning, NY) using a Multidrop Combi (ThermoFisher Scientific, Waltham, MA) dispenser. After the assay plates were incubated at a 37C and 0% CO2 for 5 hr, 23 nL of compounds dissolved in DMSO, positive controls or DMSO only was transferred to the assay plate by a Pintool station (Kalypsys, San Diego, CA). The transfer of compounds was followed by the addition of 1 uL of 0.5 nM (final concentration) agonist (R1881)/culture medium using a Flying Reagent Dispenser (FRD, Aurora Discovery, San Diego, CA). The plates were incubated at 37C and 0% CO2 for 16 hr. For luciferase reporter gene assay, 4 uL of ONE-Glo reagent (Promega Corporation, Madison, WI) was added to each well using the FRD and after 30 min incubation at room temperature luminescence intensity was measured using ViewLux plate reader (PerkinElmer, Shelton, CT)."}
{"compound": "CN(C)Cc1cc(CN(C)C)c(O)c(CN(C)C)c1", "Potency": "inactive"}
{"compound": "O=C1OC(c2ccc(O)cc2)(c2ccc(O)cc2)c2ccccc21", "Potency": "48.6 µM (active) and inactive"}
{"compound": "CC(=O)c1ccc(S(=O)(=O)NC(=O)NC2CCCCC2)cc1", "Potency": "inactive"}
{"compound": "COCCOCCOC", "Potency": "inactive"}
{"compound": "COCC(C)N", "note": "(stereo not given)", "Potency": "inactive"}
{"compound": "COc1cc(C=O)ccc1O", "Potency": "inactive"}
{"compound": "CCCCCCCCCCCCCC(=O)OC(C)C", "Potency": "inactive"}
{"compound": "CC(O)COc1ccccc1", "note": "(stereo not given)", "Potency": "inactive"}
{"compound": "COc1ccc(O)cc1", "Potency": "inactive"}
{"compound": "CC(=O)Oc1ccccc1C(=O)O", "Potency": "inactive"}
{"compound": "O=c1c(-c2ccc(O)cc2)coc2cc(O)cc(O)c12", "Potency": "inactive"}
{"compound": "COc1cc(O)c(C(=O)c2ccccc2)cc1S(=O)(=O)O", "Potency": "inactive"}
{"compound": "c1ccc2[nH]c(-c3cscn3)nc2c1", "Potency": "inactive"}
{"compound": "Cc1cccc(Nc2cc(Cl)nc(SCC(=O)O)n2)c1C", "Potency": "inactive"}
{"compound": "COc1cc2c(c(OC)c1OC)-c1ccc(OC)c(=O)cc1[C@@H](NC(C)=O)CC2", "Potency": "inactive"}
{"compound": "NC(=O)OCC(COC(N)=O)c1ccccc1", "Potency": "inactive"}
{"compound": "C[C@]12CC[C@@H]3c4ccc(O)cc4C[C@@H](CCCCCCCCCS(=O)CCCC(F)(F)C(F)(F)F)[C@H]3[C@@H]1CC[C@@H]2O", "note": "(stereo not given in full)", "Potency": "8.41 µM (active)"}
{"compound": "COc1ccc(C(=O)c2ccccc2)c(O)c1", "Potency": "15.1 µM (active) and 27.3 µM (active) and 21.1 µM (active)"}
{"compound": "Cc1cccc(C)c1O", "Potency": "inactive"}
{"compound": "NCCNc1cccc2ccccc12", "Potency": "68.5 µM (active) and inactive"}
